Screening data deposited in PubChem by several laboratories.
CHT block = human CHT choline transport inhibition. B-score at 10 µM. Q9GZV3. CHT-expressing cells, membrane potential dye, choline response; active compounds read low. 0.86% of 310,000 active;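 active = B-score over 3 SD under the library average, and starting fluorescence ratio not unusually high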;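 also: choline stimulus applied at its EC90 after an EC20 pre-addition; B-score computed on integrated fluorescence ratio after choline addition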
Target sequence (Q9GZV3 whole entry, looked up): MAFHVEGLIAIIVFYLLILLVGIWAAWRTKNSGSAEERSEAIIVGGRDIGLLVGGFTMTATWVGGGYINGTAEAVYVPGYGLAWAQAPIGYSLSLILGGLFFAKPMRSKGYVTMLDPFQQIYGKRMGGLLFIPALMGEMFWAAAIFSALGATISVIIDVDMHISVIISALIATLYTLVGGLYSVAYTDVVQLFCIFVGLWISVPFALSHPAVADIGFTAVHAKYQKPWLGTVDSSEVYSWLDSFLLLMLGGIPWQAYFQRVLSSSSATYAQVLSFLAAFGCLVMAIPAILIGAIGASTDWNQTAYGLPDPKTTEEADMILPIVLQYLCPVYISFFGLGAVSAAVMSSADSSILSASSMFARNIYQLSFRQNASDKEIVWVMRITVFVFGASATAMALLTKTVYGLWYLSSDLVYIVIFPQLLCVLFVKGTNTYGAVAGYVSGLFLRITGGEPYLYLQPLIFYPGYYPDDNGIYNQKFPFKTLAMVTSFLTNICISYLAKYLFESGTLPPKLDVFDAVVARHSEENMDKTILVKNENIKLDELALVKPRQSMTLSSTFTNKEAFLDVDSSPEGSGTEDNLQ
A1 inh = inhibitors of the anti-apoptotic protein A1, read as caspase activation | caspase activation, % (test concentration not listed) | MEF A1-2A-BIM cells, Caspase-Glo 3/7 luminescence, 3 h; percent of clofoctol response, vehicle zero | AID 2462 | 0.066% of 330,000 active;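 active = over half of replicate activation scores above 10%, or exactly half above 10 with the replicate mean above 10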
CHT allo act = allosterically activates the human high affinity choline transporter. Q9GZV3. CHT-expressing cells, membrane potential dye, choline EC20; active compounds read high; LV-AA mutant CHT in HEK293 cells. B-score at 10 µM. 0.49% of 310,000 active. AID 488977;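 active = initial fluorescence not abnormally high and integrated response B-score, plate-corrected, over 3 SD above library mean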
Mot1-301 SUMO = SUMOylation pathway inhibition by Mot1-301 growth rescue | growth rescue, % at 18.8 µM | S. cerevisiae Mot1-301 growth rescue, ATP luminescence, 38.5C; percent above DMSO median, 100 means doubled | 1% of 320,000 active;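 active = every valid replicate shows activation above 250% relative to neutral control wells; inactive = the rest, any valid replicate at or below 250%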;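 also: OY570 slx delta 5 strain wells were the positive control but not used for scaling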
NALP3 yeast inh = blocks the NALP3 inflammasome reconstituted in yeast; Yeast reconstituted NLRP3/ASC/caspase-1, beta-gal luminescence, 24 h; inhibition, % at 10 µM; 0.39% of 330,000 active;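 active = inhibition of 50% or more; inactive = inhibition below 50%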;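 also: plate controls were induced DMSO wells for no effect and uninduced yeast grown without galactose for full effect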
NALP1 yeast inh = NALP1 inhibition | S. cerevisiae NALP1/ASC/caspase-1 growth, X-gal OD620, 72 h | inhibition, % at 10 µM | 0.61% of 280,000 active | AID 2071; in the data active = inhibition mostly above about 24%, no sharp cut-off; inactive = mostly below about 32%
CHT activ conf = confirmation of human choline transporter (CHT) activators; shares compounds with CHT allo act; CHT-expressing cells, membrane potential dye fluorescence (FDSS); % of choline EC20–EC90 response window; HEK293 expressing CHT LV-AA mutant; choline added at its EC20; activation, % at 10 µM; 91% of 2,500 active;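 active = primary screen active, with duplicate mean activation above negative control mean plus 3 SD, cut at about 11% in these data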
HEK293 MP dye = activity in parental HEK293 cells lacking CHT | 62% of 2,500 active | membrane potential dye fluorescence (FDSS); measured after EC20 choline addition | shares compounds with CHT allo act | ratio readout change at 10 µM, hits read low | AID 623908;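 active = duplicate-averaged ratio beyond 3 SD from buffer wells, up or down, though filed actives are nearly all decreases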
Numbers without * were called inactive. Only some compounds are listed: those with a hit (about 3% of all), similar ones and a draw of the others.

`O=C(COC(=O)c1cc([N+](=O)[O-])ccc1N1CCOCC1)NCc1ccc(F)cc1` gave CHT block inactive, A1 inh 0, CHT allo act inactive, Mot1-301 SUMO 6, NALP3 yeast inh 4, NALP1 yeast inh 10, CHT activ conf 56* and HEK293 MP dye inactive.
`O=C(O)C1NCCc2ccccc21` (configuration not stated) gave CHT block inactive, A1 inh 0, CHT allo act inactive, Mot1-301 SUMO -1, NALP3 yeast inh 13, NALP1 yeast inh 26, CHT activ conf 8 and HEK293 MP dye inactive.
For O=C(CCC(=O)N1CCN(c2ccc(F)cc2)CC1)N1CCN(c2ccc(F)cc2)CC1 the results were CHT block inactive, A1 inh 1, CHT allo act inactive, Mot1-301 SUMO -10, NALP3 yeast inh 12 and NALP1 yeast inh 13.
Screening CC(C)c1ccc(NC(=O)c2cc([N+](=O)[O-])ccc2N2CCOCC2)cc1 returned CHT block inactive, A1 inh 0, CHT allo act inactive, Mot1-301 SUMO -8, NALP3 yeast inh 37, NALP1 yeast inh 0, CHT activ conf 29* and HEK293 MP dye inactive.
For O=C(NN=C1CCCC1)c1ccccc1OCc1ccc(Cl)cc1 the results were CHT block inactive, A1 inh 0, CHT allo act 10*, Mot1-301 SUMO 4, NALP3 yeast inh 23, NALP1 yeast inh -1, CHT activ conf 13* and HEK293 MP dye inactive.
`Cc1cc(N2CCN(C3CCCC3)CC2)n2c(nc3ccccc32)c1C#N` gave CHT block inactive, A1 inh -1, CHT allo act 7.1*, Mot1-301 SUMO -10, NALP3 yeast inh 17, NALP1 yeast inh 2, CHT activ conf 3 and HEK293 MP dye inactive.
For CCN(CC)S(=O)(=O)c1ccc(Cl)c(C(=O)Nc2nncs2)c1 the results were CHT block inactive, A1 inh 1, CHT allo act inactive, Mot1-301 SUMO -18, NALP3 yeast inh 12 and NALP1 yeast inh -1.
Screening CCOC(=O)c1cc(-c2ccncc2)nc2c1c(C)nn2-c1ccccn1 returned CHT block inactive, A1 inh -2, CHT allo act 7.7*, Mot1-301 SUMO 116, NALP3 yeast inh -4, CHT activ conf 30* and HEK293 MP dye -20*.
CCN1CCN(c2cc3c(cc2F)c(=O)c(C(=O)O)cn3C2CC2)CC1 was read as CHT block inactive, A1 inh -1, CHT allo act 8.7*, Mot1-301 SUMO -11, NALP3 yeast inh 26, NALP1 yeast inh 133, CHT activ conf 54* and HEK293 MP dye -58*.
`CC(C)Cn1c(N)c(C(=O)COC(=O)/C=C/c2ccccc2)c(=O)n(C)c1=O` gave CHT block inactive, A1 inh -1, CHT allo act inactive, Mot1-301 SUMO -12 and NALP3 yeast inh 6.
`NCc1cc2c3c(c1)CCCN3CCC2` gave CHT block inactive, A1 inh 0, CHT allo act inactive, Mot1-301 SUMO 0, NALP3 yeast inh 27, NALP1 yeast inh 20, CHT activ conf 13* and HEK293 MP dye -100*.
`Cc1ccc(C(c2nnnn2C2CCCCC2)N(C)C2CCCCC2)cc1` (configuration not stated) gave CHT block inactive, A1 inh 0, CHT allo act inactive, Mot1-301 SUMO -2, NALP3 yeast inh 10, NALP1 yeast inh -3, CHT activ conf 6 and HEK293 MP dye inactive.
C=CCOC(=O)c1cn(CC)c2nc(C)ccc2c1=O was read as CHT block inactive, A1 inh -1, CHT allo act 10*, NALP3 yeast inh 10, NALP1 yeast inh 10, CHT activ conf 73* and HEK293 MP dye -67*.
Screening Cc1c(C(=O)Nc2cccc([N+](=O)[O-])c2)cnn1-c1ccccc1 returned CHT block inactive, A1 inh -6, CHT allo act inactive, Mot1-301 SUMO 6, NALP3 yeast inh 38 and NALP1 yeast inh 6.
Screening COCCN(C(=O)COC(=O)CCOc1cccc(C)c1)c1c(N)n(Cc2ccccc2)c(=O)[nH]c1=O returned CHT block inactive, A1 inh 0, CHT allo act inactive, Mot1-301 SUMO 3 and NALP3 yeast inh 15.
`CC(C)n1cnc2c(Nc3cccc(Cl)c3)nc(NCCCO)nc21` gave CHT block inactive, A1 inh -1, CHT allo act inactive, Mot1-301 SUMO 246, NALP3 yeast inh 2, CHT activ conf 9 and HEK293 MP dye inactive.
Screening O=C(COc1ncnc2cc(Cl)ccc12)c1ccc2c(c1)OCCO2 returned CHT block inactive, A1 inh 2, CHT allo act inactive, Mot1-301 SUMO 5 and NALP3 yeast inh 13.
`N=c1n(CCO)c2ccccc2n1CCN1CCCCC1` gave CHT block inactive, A1 inh 1, CHT allo act inactive, Mot1-301 SUMO -2, NALP3 yeast inh 7, NALP1 yeast inh 8, CHT activ conf 35* and HEK293 MP dye -34*.
`CCOC(=O)/C(C#N)=C/c1ccc(SC)cc1` gave CHT block inactive, A1 inh -1, CHT allo act inactive, Mot1-301 SUMO 14, NALP3 yeast inh -1 and NALP1 yeast inh 17.
`COc1ccc(-c2nc3ccccc3c(=O)n2CC(C)C)cc1` gave CHT block inactive, A1 inh 3, CHT allo act inactive, Mot1-301 SUMO 49, NALP3 yeast inh 16 and NALP1 yeast inh 11.
For COc1ccc(NS(=O)(=O)c2cccc(-c3nnc4n3CCCCC4)c2)cc1 the results were CHT block inactive, A1 inh 0, CHT allo act inactive, Mot1-301 SUMO -3, NALP3 yeast inh 7, NALP1 yeast inh 5, CHT activ conf 18* and HEK293 MP dye inactive.
`c1cn(-c2ccc(-c3ccnc4ncnn34)cc2)cn1` gave CHT block inactive, A1 inh 0, CHT allo act 8.5*, Mot1-301 SUMO 298, NALP3 yeast inh -1, NALP1 yeast inh 17, CHT activ conf 41* and HEK293 MP dye -40*.
